From PubChem BioAssay AID720513 (Broad Institute, 2013)
About 480 (23%) of roughly 2,100 compounds were called active. Roughly 5% stayed inconclusive and do not appear here.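 Rule for the calls: active = fitted curve reaches 40% activation at or below the top valid concentration, in every replicate test; inconclusive = replicate tests disagree on the call; inactive = the rest, including activity in the opposite direction.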 These entries were drawn from the full list. Entries with a potency or affinity are not part of this list.

Test: activators raising PGC1a acetylation in cells, dose response, cell-based, cherry-picked samples, set 6 (AID 720513);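 note: cells made to overexpress flag tagged PGC1a plus GCN5 acetyltransferase by viral infection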
Details: U2OS PGC1a acetylation AlphaLISA, overnight, 0 = neutral, -100 = inhibitor control; series mostly up to 19.5 µM

outcome, inactive:
CO[C@@H]1CN(C)C(=O)c2ccc(NS(C)(=O)=O)cc2OC[C@@H](C)N(Cc2nccs2)C[C@@H]1C
O=C(C[C@@H]1C[C@@H]2c3cc(NC(=O)C4CCC4)ccc3O[C@@H]2[C@@H](CO)O1)NCc1ccc(-c2ccccc2)cc1
CC1=C(Cl)C2=NS(=O)(=O)CCN2C=C1Cl
O=C(c1ccc(Cl)cc1)C(Cn1cncn1)C(Sc1ccccc1)c1ccccc1 (stereo not drawn)
CCCNC(=O)N(C)C[C@H]1Oc2cc(C#CCC(C)C)ccc2S(=O)(=O)N([C@@H](C)CO)C[C@H]1C
COc1cc(CCC(=O)Nc2cc(C)cc(C)c2)cc(OC)c1OC
Cc1ccc(S(=O)(=O)N(CC2CO2)c2ccccc2[N+](=O)[O-])cc1 (stereo not drawn)
CC(C)c1ccccc1NC(=O)Cn1c(-c2ccccc2Cl)nc2ccccc21
O=S(=O)(O)c1nc2ccccc2n1Cc1ccc(Cl)cc1
O=S(=O)(c1ccc(N2CCC(c3ccc(Cl)cc3)=N2)cc1)N(CCO)CCO
COc1cccc(N2C(=NC(=O)c3ccccc3)SC3CS(=O)(=O)CC32)c1 (stereo not drawn)
CCOC(=O)c1ccc2[nH]c(C)c(CN3CCN(C)CC3)c(=O)c2c1
CC(Sc1nnc(N)s1)C(=O)Nc1ccc2c(c1)OCO2 (stereo not drawn)
CCCN(C)C[C@H]1Oc2cc(C#Cc3ccc(OC)cc3)ccc2S(=O)(=O)N([C@@H](C)CO)C[C@H]1C
C[C@H](CO)N1C[C@H](C)[C@H](CN(C)C(=O)C2CCCCC2)Oc2cc(-c3ccccc3)ccc2S1(=O)=O
Cc1cc(N)c2cc(NC(=O)/C=C/c3ccccc3Cl)ccc2n1
COc1ccc(-c2cn[nH]c2-c2ccc(O)cc2O)cc1
O=C(CCCc1cccs1)NCCc1c[nH]c2ccccc12
O=C(CN1C(=O)C2C3CC(C(Br)C3Br)C2C1=O)OCC(=O)c1cccc([N+](=O)[O-])c1 (stereo not drawn)
CC1=C(C(=O)OC(C)(C)C)C(c2ccc3ccccc3c2)NC(=O)N1C (stereo not drawn)
O=C(O)Cn1cc(C(=O)C(F)(F)F)c2ccccc21
O=C(Cn1cc(C(=O)c2cccs2)c2ccccc21)NCC1CCCO1 (stereo not drawn)
Cc1ccc(C(=O)Nc2nc(=O)n(C(=O)CC(C)C)s2)cc1
CN(C)c1ccc(/C=N/N(CCC#N)C2=NS(=O)(=O)c3ccccc32)cc1
COc1ccccc1C(=O)N1C(CC(=O)Nc2cc(Cl)ccc2C)C(=O)NC2CCCCC21 (stereo not drawn)
O=C(COc1ccccc1Cl)Nc1ccc(Cl)cn1
Cc1ccc(Sc2ncnc3onc(C)c23)c(C)c1
Cc1ccccc1CS(=O)(=O)c1nnc([C@H](CC(C)C)NC(=O)OC(C)(C)C)o1
COc1ccc(S(=O)(=O)N2CCC(C(=O)N3CCC(C(N)=O)CC3)CC2)cc1Cl
Cc1ccc(CN2CC(C(=O)N3CCN(S(=O)(=O)c4cccc(F)c4)CC3)CC2=O)cc1 (stereo not drawn)
CC(C)CC#Cc1ccc2c(c1)O[C@H](CN(C)C(=O)Cc1ccccc1)[C@H](C)CN([C@H](C)CO)S2(=O)=O
COCCn1c(C)c(C)c2c(NCCc3ccccc3)ncnc21
O=CNCCc1nc2ccccc2n1CCc1ccccc1
CN1CCN(C2=C(Cl)C(=O)N(CCc3ccccc3)C2=O)CC1
Cc1ccc(-c2ccc(C3[C@@H]4CN(C(=O)Nc5ccc(C(F)(F)F)cc5)C[C@H]3N4)cc2)cc1 (stereo partly drawn)
COCCNC(=O)CSc1nc2c(n1-c1ccccc1)CCCC2
C[C@@H]1CN([C@H](C)CO)C(=O)c2cccc(NC(=O)C3CCCCC3)c2O[C@@H]1CN(C)CC1CCCCC1
CCOC(=O)c1ccc(-c2c(-c3cc(OC)c(OC)c(OC)c3)noc2C)cc1F
O=C(C[C@@H]1C=C[C@@H](NC(=O)Nc2ccc(F)cc2)[C@@H](CO)O1)NCCN1CCCC1
CC(C)c1nc2sc3c(NCc4ccco4)ncnc3c2c2c1COC(C)(C)C2
O=C(Nc1ccc(F)cc1)c1sc2cc(C(F)(F)F)cnc2c1-c1cccs1
COc1cccc(-n2c(Cc3cc(=O)[nH]c(=O)[nH]3)nnc2SCc2cccc(C(F)(F)F)c2)c1
Cc1cccc(-c2ccc(C3[C@@H]4CN(C(=O)Nc5ccc(C(F)(F)F)cc5)C[C@H]3N4)cc2)c1 (stereo partly drawn)
COc1ccc(N(Cc2cc3cc(OC)ccc3[nH]c2=O)S(C)(=O)=O)cc1
COc1ccc(Oc2c(Cl)cnn(-c3ccccc3)c2=O)cc1
O=C(Nc1ccccc1)Nc1cc(Cl)cc(Cl)c1
C[C@H](CO)N1C[C@H](C)[C@@H](CN(C)C(=O)Nc2ccc(F)cc2)Oc2ncc(C#CC3CC3)cc2C1=O
O=C(c1ccco1)N1CCN(c2ncnc3scc(-c4cccs4)c23)CC1
COc1ccc(C2CC(c3cccs3)=NN2c2nc(C)c(C(C)=O)s2)cc1OC (stereo not drawn)
CCOC(=O)C1CCN(C(=O)CSc2ccc(Br)cc2)CC1
COc1ccccc1Oc1ccc2c(c1)C(=O)N(c1ccc(C)cc1)C2=O
O=C(O)c1cc(N2CCCCC2)ccn1
N#Cc1sc2nccc(Nc3ccccc3)c2c1N
c1ccc(N2CCN(C3CC4CCC3C4)CC2)cc1 (stereo not drawn)
COc1ccc(C(=O)Nc2ccc(S(=O)(=O)Nc3cc(C)nc(C)n3)cc2)cc1
Cc1ccc(OC[C@H](O)[C@H](C)NC(C)C)c2c1CCC2
CN(C)c1ccc(Sc2ccc3nc(N)nc(N)c3c2)cc1
O=C(Nc1cccc(F)c1)N1CC(=O)N2[C@@H](CO)[C@@H](c3ccc(C#Cc4cccnc4)cc3)[C@@H]2C1
CCCCCSc1nnc(C)c(=O)[nH]1
O=C(CC1CC1)N[C@H]1CC[C@@H](CCNS(=O)(=O)c2ccc(Cl)cc2)O[C@@H]1CO
CCOC(=O)c1c(-c2ccco2)csc1NC(=O)COC(=O)c1cnccn1
CCOC(=O)NC(=O)CSc1nnnn1-c1ccc(C)cc1
O=C(C[C@H]1CC[C@H](NC(=O)C2CCC2)[C@@H](CO)O1)NCC1CC1
O=C(Nc1ccc(F)cc1)N1CCCCN2[C@H](CO)[C@@H](c3ccc(C#Cc4ccccc4)cc3)[C@H]2C1
Cc1ccccc1-c1ccc(C2[C@@H]3CN(C(=O)Nc4cccc(F)c4)C[C@H]2N3)cc1 (stereo partly drawn)
COCCN(C(=O)CSc1nn(-c2ccc(F)cc2)c(=S)s1)c1c(N)n(CC(C)C)c(=O)[nH]c1=O
COc1ccccc1CNS(=O)(=O)c1cc(C)ccc1OC
C[C@@H]1CN([C@@H](C)CO)C(=O)CCCn2nncc2CO[C@H]1CN(C)Cc1ccc(O)cc1
CCOc1ccc(N(CC(=O)Nc2ccccc2OC)S(=O)(=O)c2ccccc2)cc1
C[C@@H]1CCCCO[C@H](CN(C)Cc2ccc3c(c2)OCO3)[C@@H](C)CN([C@@H](C)CO)C(=O)c2cc(NC(=O)Nc3ccc(C(F)(F)F)cc3)ccc2O1
CC(=O)c1cccc(-c2ccnc3c2CC(C(=O)Nc2ccc4c(c2)OCO4)O3)c1 (stereo not drawn)
O=C(NCc1ccccc1)C1Cc2c(-c3ccc4c(c3)OCO4)ccnc2O1 (stereo not drawn)
CC(=O)c1cccc(-c2ccnc3c2CC(C(=O)NCC2CC2)O3)c1 (stereo not drawn)
O=C(CSc1nnc(-c2ccncc2)n1-c1ccc(Cl)cc1)NCc1cccs1
COc1ccc(-c2[nH]ncc2-c2ccc3c(c2)OCCO3)c(O)c1
Cn1nc(C(=O)N2CCCCC2)c2c1-c1ccccc1S(=O)(=O)C2
CC(C)(C)c1ccc(-n2nc(C#N)c(Cl)cc2=O)cc1
Cc1cc(-c2c(C)[nH]n(-c3ccc(Cl)cc3)c2=O)n(-c2ccccc2)n1
COc1ccc(CN(C)C[C@@H]2OCCCC[C@@H](C)Oc3ccc(NS(C)(=O)=O)cc3C(=O)N([C@H](C)CO)C[C@@H]2C)cc1
CC(C)(C)NS(=O)(=O)c1ccc(-c2csnn2)s1
CC(C)CC#Cc1ccc2c(c1)O[C@H](CN(C)C)[C@@H](C)CN([C@H](C)CO)S2(=O)=O
CCC1(CC)Cc2ccccc2-c2nc(CN(C)C)[nH]c(=O)c21
COc1cc(C(C)=O)ccc1OCC(O)CN1CCN(c2ccc(C)c(C)c2)CC1 (stereo not drawn)
CC(=O)c1ccc(N2CCN(S(=O)(=O)c3csc(C(N)=O)c3)CC2)cc1
C[C@@H]1CN([C@H](C)CO)C(=O)CCCn2cc(nn2)CO[C@@H]1CN(C)C(=O)OCc1ccccc1
C[C@@H]1CN([C@H](C)CO)C(=O)c2cc(-c3ccccc3)cnc2O[C@@H]1CN(C)C(=O)Cc1ccccc1
COc1ccc(-c2cnc3c(c2)C(=O)N([C@H](C)CO)C[C@H](C)[C@@H](CN(C)C(=O)C2CC2)O3)cc1
COc1ccc(CN(C)C[C@H]2Oc3ccc(NC(=O)Cc4cn(C)c5ccccc45)cc3CC(=O)N([C@@H](C)CO)C[C@@H]2C)cc1
COc1ccc(-c2cnc3c(c2)C(=O)N([C@H](C)CO)C[C@H](C)[C@@H](CN(C)C(=O)C2CCC2)O3)cc1
CCCCC(C(=O)O)C(C)CC(=O)Nc1nncs1 (stereo not drawn)
C[C@@H]1CN([C@@H](C)CO)C(=O)c2cc(C3=CCCC3)cnc2O[C@H]1CN(C)C(=O)Nc1cccc(F)c1
CCOc1ccc(CN2CCNC(=O)C2CC(=O)NCc2ccccn2)cc1 (stereo not drawn)
CSCCC(NC(=O)OC(C)(C)C)C(=O)Oc1ccc2c(=O)c(-c3ccc4c(c3)OCCO4)coc2c1 (stereo not drawn)
